From PubChem BioAssay (Tox21)
“And” between values parts separate entries of the source, which are not always exact repeats. Equal values may be shown once. Records with an inconclusive call do not appear. The source made the active and inactive calls. Unless noted, the call rests on the fitted dose curve; in most records, active means well fitted curve in the direction sought with a large enough effect in the repeat runs; inconclusive means weak or mixed curves; inactive means no such curve, though single readings can be large; an effect the other way counts as inactive or inconclusive.

Legend:
[1] = qHTS assay to identify small molecule antagonists of the glucocorticoid receptor (GR) signaling pathway - cell viability counter screen (AID 720693); further: nearly all actives have a fitted effect of over 55% in size
[2] = qHTS assay for identifying genotoxic compounds that show differential cytotoxicity against isogenic chicken DT40 cell lines with known DNA damage response pathways - wild type cell line (AID 743012); further: nearly all actives have a fitted effect of over 60% in size; further: potency means the concentration at half of the fitted maximal effect
Summary of the method: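 Wild-type DT40 cells (300/well) exposed to compounds for 40 hours at 37 C/5% CO2. Viability read by CellTiter-Glo luminescence after 30 min at room temperature.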

[3] = qHTS assay for identifying genotoxic compounds that show differential cytotoxicity against isogenic chicken DT40 cell lines with known DNA damage response pathways - Rad54/Ku70 mutant cell line (AID 743015); further: nearly all actives have a fitted effect of over 60% in size; further: potency means the concentration at half of the fitted maximal effect
[4] = qHTS assay to identify small molecule antagonists of the androgen receptor (AR) signaling pathway - cell viability counter screen (AID 743033; further: nearly all actives have a fitted effect of over 45% in size)
[5] = qHTS assay for identifying genotoxic compounds that show differential cytotoxicity against isogenic chicken DT40 cell lines with known DNA damage response pathways - Rev3 mutant cell line (AID 743014); further: nearly all actives have a fitted effect of over 55% in size
[6] = molecular target: Androgen receptor (Homo sapiens) (UniProt P10275); test: qHTS assay to identify small molecule antagonists of the androgen receptor (AR) signaling pathway (AID 743035; active means well fitted inhibition curve with a large enough effect in the signal ratio in the repeat runs, not every such curve was filed as active; the % refers to the signal ratio)
Summary of the method: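 HEK293 cells stably carrying UAS-beta-lactamase reporter, 2,000/well, given compounds plus R1881 agonist and incubated 16 h at 37C. LiveBLAzer B/G FRET substrate then added for 2 h at room temperature before fluorescence reading.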

[7] = molecular target: Androgen receptor (Homo sapiens) (UniProt P10275); test: qHTS assay to identify small molecule agonists of the androgen receptor (AR) signaling pathway (AID 743036; active means well fitted activation curve with a large enough effect in the signal ratio in the repeat runs, with a control signal flat, not every such curve was filed as active; the % refers to the signal ratio)
Summary of the method: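 Quantitative HTS of the Tox21 10K library in HEK293 cells bearing a stably integrated UAS-controlled beta-lactamase reporter. Compound exposure lasted 16 h at 37C. Reporter activity was detected by FRET substrate fluorescence after 2 h at room temperature.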

[8] = molecular target: Androgen receptor (Homo sapiens) (UniProt P10275); test: qHTS assay to identify small molecule agonists of the androgen receptor (AR) signaling pathway using the MDA cell line (AID 743040; further: nearly all actives have a fitted effect of over 20% in size; further: potency means the concentration at half of the fitted maximal effect)
Summary of the method: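 After a 5 h incubation at 37C and 0% CO2, MDA-kb2 reporter cells were dosed with compounds in DMSO and kept 16 h under the same conditions. Luciferase activity was then read as luminescence with ONE-Glo.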

[9] = qHTS assay to identify small molecule antagonists of the androgen receptor (AR) signaling pathway using the MDA cell line - cell viability counter screen (AID 743041; further: nearly all actives have a fitted effect of over 45% in size)
Summary of the method: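 R1881-driven MDA-kb2 AR-luc cells, 3,000/well, were dosed with library compounds for 16 h; cell health came from CellTiter-Fluor fluorescence in the reporter wells.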

[10] = molecular target: Androgen receptor (Homo sapiens) (UniProt P10275); test: qHTS assay to identify small molecule antagonists of the androgen receptor (AR) signaling pathway using the MDA cell line (AID 743042; further: nearly all actives have a fitted effect of over 55% in size)
Summary of the method: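 Antagonist mode: compounds plus R1881 agonist added to MDA-kb2 AR-luc cells, incubated 16 h at 37C. Luciferase reporter luminescence quantified, with multiplexed CellTiter-Fluor readout for cell viability.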

Measured: Potency

Sequence of Androgen receptor (Homo sapiens) (P10275 whole entry, looked up): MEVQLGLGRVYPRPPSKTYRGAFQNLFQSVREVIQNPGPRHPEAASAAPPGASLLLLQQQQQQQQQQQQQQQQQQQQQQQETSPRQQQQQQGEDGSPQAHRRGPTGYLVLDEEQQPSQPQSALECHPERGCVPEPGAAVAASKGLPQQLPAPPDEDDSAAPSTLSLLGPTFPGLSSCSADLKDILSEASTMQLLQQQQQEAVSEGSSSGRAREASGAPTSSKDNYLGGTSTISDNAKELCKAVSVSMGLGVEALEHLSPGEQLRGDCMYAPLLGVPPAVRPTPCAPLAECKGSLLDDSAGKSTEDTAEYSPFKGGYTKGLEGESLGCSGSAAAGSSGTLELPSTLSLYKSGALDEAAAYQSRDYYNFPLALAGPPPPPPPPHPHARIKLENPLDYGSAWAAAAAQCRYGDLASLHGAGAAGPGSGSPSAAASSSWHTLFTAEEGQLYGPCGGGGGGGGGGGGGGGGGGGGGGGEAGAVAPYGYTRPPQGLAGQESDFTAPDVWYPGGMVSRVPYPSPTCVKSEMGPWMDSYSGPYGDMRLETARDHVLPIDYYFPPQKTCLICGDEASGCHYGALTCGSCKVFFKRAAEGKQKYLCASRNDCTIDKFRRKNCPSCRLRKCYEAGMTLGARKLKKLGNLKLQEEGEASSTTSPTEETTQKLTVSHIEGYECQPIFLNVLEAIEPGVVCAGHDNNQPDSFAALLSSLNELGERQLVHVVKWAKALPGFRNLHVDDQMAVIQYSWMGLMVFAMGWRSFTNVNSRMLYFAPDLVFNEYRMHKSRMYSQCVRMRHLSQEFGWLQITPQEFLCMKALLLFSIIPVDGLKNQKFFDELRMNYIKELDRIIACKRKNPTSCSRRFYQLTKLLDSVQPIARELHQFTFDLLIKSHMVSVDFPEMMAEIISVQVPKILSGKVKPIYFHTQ

CC[C@H]1OC(=O)[C@H](C)[C@@H](O[C@H]2C[C@@](C)(OC)[C@@H](O)[C@H](C)O2)[C@H](C)[C@@H](O[C@@H]2O[C@H](C)C[C@H](N(C)C)[C@H]2O)[C@](C)(O)C[C@@H](C)[C@@H]2N[C@@H](COCCOC)O[C@@H]([C@H]2C)[C@]1(C)O
inactive: [1] | [2] | [3] | [4]

NC(=O)Oc1ccc(Cc2ccccc2)cc1
inactive: [1] | [2] | [3] | [4]

O=C(O)c1ccc(NC(=O)[C@H](Cc2ccc(O)cc2)NC(=O)c2ccccc2)cc1
not listed: [3]
inactive: all other assays above

O=C(Nc1ccc(/C=C/c2ccc(NC(=O)c3cc(S(=O)(=O)O)c4cccnc4c3O)cc2S(=O)(=O)O)c(S(=O)(=O)O)c1)c1cc(S(=O)(=O)O)c2cccnc2c1O
active: [3] 29.8 µM
inactive: [1] | [2] | [4] | [9]

COc1cc(NCCCC(C)N)c2ncccc2c1 (configuration not stated)
active: [2] 29.8 µM | [3] 21.1 µM
inactive: [1] | [4] | [8] | [9] | [10]

COC(=O)CCC[N+](C)(C)C
inactive: [1] | [2] | [3] | [4] | [9]

CCOC(=O)C1=C[C@@H](OC(CC)CC)[C@H](NC(C)=O)[C@@H](N)C1
inactive: [1] | [2] | [3] | [4] | [9]

C[C@@H]1C[C@H]2[C@@H]3CCC4=CC(=O)C=C[C@]4(C)[C@@]3(F)[C@@H](O)C[C@]2(C)[C@@]1(O)C(=O)COC(=O)c1cccc(S(=O)(=O)O)c1
active: [8] 0.0841 µM
not listed: [5] | [6] | [7]
inactive: all other assays above

CS(=O)(=O)NC(=O)CCC/C=C\C[C@H]1C(=O)C[C@@H](O)[C@@H]1/C=C/[C@H](O)COc1ccccc1
inactive: [1] | [2] | [3] | [4] | [9]

CO[C@H]1C[C@H](O[C@@H]2/C(C)=C/C[C@@H]3C[C@@H](C[C@]4(CC[C@H](C)[C@@H](C5CCCCC5)O4)O3)OC(=O)[C@@H]3C=C(C)/C(=N/O)[C@H]4OC/C(=C\C=C\[C@@H]2C)[C@]43O)O[C@@H](C)[C@@H]1O
inactive: [1] | [2] | [3] | [4] | [9]

Cc1c(O)cc2c(c1C)O[C@](C)(CCC[C@H](C)CCC[C@H](C)CCCC(C)C)CC2
inactive: [1] | [2] | [3] | [4] | [9]

CC1CS(=O)(=O)CCN1/N=C/c1ccc([N+](=O)[O-])o1 (configuration not stated)
inactive: [1] | [2] | [3] | [4] | [9]

O=C(NCCNCC(O)COc1ccc(O)cc1)N1CCOCC1 (configuration not stated)
inactive: [1] | [2] | [3] | [4] | [9]

CCCCC(=O)O[C@H]1CC[C@H]2[C@@H]3CCc4cc(O)ccc4[C@H]3CC[C@]12C
active: [2] 18.8 µM | [3] 16.8 µM
inactive: [1] | [4] | [9]

O=C(O)CN(CC(=O)O)CC1=CC2C(=CC1=O)Oc1cc(O)c(CN(CC(=O)O)CC(=O)O)cc1C21OC(=O)c2ccccc21 (configuration not stated)
inactive: [1] | [2] | [3] | [4] | [8] | [10]

CN(C)C=Nc1c(I)cc(I)c(CCC(=O)O)c1I
inactive: [1] | [2] | [3] | [4] | [9]

COc1cc([C@@H]2c3cc4c(cc3C(O[C@@H]3O[C@@H]5CO[C@@H](C)O[C@H]5[C@H](O)[C@H]3O)C3COC(=O)[C@@H]32)OCO4)cc(OC)c1OP(=O)(O)O (some centres not stated)
inactive: [1] | [4] | [9]
active: [2] 531 nM and 750 nM | [3] 53.1 nM and 75 nM

C[C@]12CCC(=O)C=C1CC[C@@H]1[C@@H]2[C@@H](O)C[C@@]2(C)[C@H]1CC[C@]2(O)C(=O)COP(=O)(O)O
inactive: [1] | [2] | [3] | [4] | [9]

CN(CCO)CC(O)Cn1cnc2c1c(=O)n(C)c(=O)n2C (configuration not stated) (tested in a mixture with another compound)
inactive: [1] | [2] | [3] | [4] | [9]

CC(=O)Oc1c(C)cc(OCC(O)CNC(C)C)c(C)c1C (configuration not stated)
inactive: [1] | [2] | [3] | [4] | [9]

CO/N=C(\C(=O)N[C@@H]1C(=O)N2C(C(=O)O)=CCS[C@H]12)c1csc(N)n1
inactive: [1] | [2] | [3] | [4] | [9]

C[C@H]1C[C@@H]2[C@H]([C@@H](O)C[C@@]3(C)[C@H]2CC[C@]3(O)C(=O)COC(=O)CCC(=O)O)[C@@]2(C)C=CC(=O)C=C12
inactive: [1] | [2] | [3] | [4] | [9]

CCCCCCCN(CC)CCCC(O)c1ccc(NS(C)(=O)=O)cc1 (configuration not stated)
active: [2] 23.7 µM | [3] 26.6 µM
inactive: [1] | [4] | [9]

CCCC(=O)Nc1ncnc2c1ncn2[C@@H]1O[C@@H]2COP(=O)(O)O[C@H]2[C@H]1OC(=O)CCC
inactive: [1] | [2] | [3] | [4] | [9]
